Laboratory results taken from PubChem BioAssay (EPA / NIEHS).
Values joined by “and” are separate entries in the source; they are usually repeats but may differ in a detail not shown here. Equal entries are not always repeated. Some structures have more than one record in an assay (separate samples or runs), and their calls can disagree. Active and inactive are the calls of the source. How the source made its calls: active means hit-call score of the fitted dose curve at least 0.9, where 1 is the maximum; inactive means score below 0.9.

Experiments:
[1] = target: Nuclear respiratory factor 1 (Homo sapiens) (UniProt Q16656); assay: ATG_NRF1_CIS: Attagene CIS-FACTORIAL HepG2 Assay for human Nuclear Respiratory Factor 1 (NRF1) Orphan Gene (AID 2282987); details: HepG2 NRF1 cis-element reporter, Attagene multiplex; actives raise or lower the signal
Sequence of Nuclear respiratory factor 1 (Homo sapiens) (Q16656 whole entry, looked up): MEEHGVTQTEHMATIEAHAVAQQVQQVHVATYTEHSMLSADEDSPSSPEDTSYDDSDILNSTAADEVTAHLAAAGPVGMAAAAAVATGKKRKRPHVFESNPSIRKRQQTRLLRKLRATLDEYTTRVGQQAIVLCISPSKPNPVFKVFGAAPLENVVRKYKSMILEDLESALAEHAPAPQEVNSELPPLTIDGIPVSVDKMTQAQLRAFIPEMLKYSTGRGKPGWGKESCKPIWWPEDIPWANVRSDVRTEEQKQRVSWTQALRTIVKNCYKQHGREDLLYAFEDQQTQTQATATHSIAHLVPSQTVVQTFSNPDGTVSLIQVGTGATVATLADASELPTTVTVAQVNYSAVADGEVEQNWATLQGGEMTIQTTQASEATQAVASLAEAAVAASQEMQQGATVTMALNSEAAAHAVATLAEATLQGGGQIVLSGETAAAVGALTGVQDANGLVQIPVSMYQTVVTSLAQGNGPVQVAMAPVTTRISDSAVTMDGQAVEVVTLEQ
Summary of the method: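 Multiplexed cis-reporter assay, HepG2 cells, 24 h treatment. Total RNA → oligo(dT) RT → PCR with reporter-specific primers → 6-FAM primer extension → HpaI cut → CE. Bidirectional fit vs DMSO.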

[2] = ATG_NFI_CIS: Attagene CIS-FACTORIAL HepG2 Assay for human Nuclear Factor I (NFI) (AID 2282989); details: HepG2 cis-regulatory reporter, NFI response element transcription; actives raise or lower the signal
Summary of the method: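 Endogenous TF activity in HepG2 cells transiently transfected with cis-element-driven multiplexed reporter units, read 24 h after dosing. Reporter mRNA quantified by RT-PCR, 6-FAM labelling, HpaI digestion and capillary electrophoresis; bidirectional fit versus DMSO.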

[3] = target: Myc proto-oncogene protein (Homo sapiens) (UniProt P01106); assay: ATG_Myc_CIS: Attagene CIS-FACTORIAL HepG2 Assay for human Myelocytomatosis (Myc) Proto-Oncogene Transcription Factor (AID 2282990); details: HepG2, Attagene cis-reporter transcription factor activity; actives raise or lower the signal
Sequence of Myc proto-oncogene protein (Homo sapiens) (P01106 whole entry, looked up, the tested form may be a part): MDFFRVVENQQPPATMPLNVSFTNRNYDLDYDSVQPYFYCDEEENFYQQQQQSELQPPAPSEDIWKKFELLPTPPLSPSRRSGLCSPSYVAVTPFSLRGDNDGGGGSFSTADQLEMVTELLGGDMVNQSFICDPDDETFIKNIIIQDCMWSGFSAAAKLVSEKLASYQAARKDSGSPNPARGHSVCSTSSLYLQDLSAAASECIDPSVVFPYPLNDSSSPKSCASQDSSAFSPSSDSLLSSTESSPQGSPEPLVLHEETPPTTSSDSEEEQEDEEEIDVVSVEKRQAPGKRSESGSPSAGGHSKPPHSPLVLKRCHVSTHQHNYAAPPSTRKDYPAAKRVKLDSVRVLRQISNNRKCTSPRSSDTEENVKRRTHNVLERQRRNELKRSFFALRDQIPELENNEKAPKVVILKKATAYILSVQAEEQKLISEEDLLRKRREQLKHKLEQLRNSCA
Summary of the method: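 Fluorescence intensity of reporter-specific cDNA fragments, separated by capillary electrophoresis, gives the signal. Transfected HepG2 cells carrying cis-promoter reporter constructs are incubated with compound for 24 h; DMSO serves as baseline.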

[4] = ATG_NRF2_ARE_CIS: Attagene CIS-FACTORIAL HepG2 Assay for human Nuclear Factor Erythroid 2 Related Factor 2 (NFR2) response to Antioxidant Response Elements (ARE) (AID 2282992); details: HepG2 Attagene ARE/NRF2 reporter, transcription factor activity; actives raise or lower the signal;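 on AC50: reporter mRNA level measured by RT-PCR and capillary electrophoresis fluorescence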
Summary of the method: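 Endogenous transcription factor activity in human liver HepG2 cells is tracked via a cis-element-driven reporter within a multiplexed set. mRNA induction is read by RT-PCR and capillary electrophoresis after 24 h, with DMSO as baseline.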

[5] = ATG_Oct_MLP_CIS: Attagene CIS-FACTORIAL HepG2 Assay for human Octamer-Binding Transcription Factor (Oct) (AID 2282993); details: HepG2 Attagene cis-factorial Oct reporter, mRNA; actives raise or lower the signal
Summary of the method: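 HepG2 cells transiently transfected with cis-element-driven reporter transcription units (endogenous TF activity); 24 h compound exposure. Reporter mRNA quantified by RT-PCR, 6-FAM labelling, HpaI digestion and capillary electrophoresis; bidirectional fit versus DMSO baseline.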

[6] = target: Cellular tumor antigen p53 (Homo sapiens) (UniProt P04637); assay: ATG_p53_CIS: Attagene CIS-FACTORIAL HepG2 Assay for human p53 Transcription Factor (AID 2282994); details: HepG2 p53 cis-element reporter, Attagene mRNA; actives raise or lower the signal
Sequence of Cellular tumor antigen p53 (Homo sapiens) (P04637 whole entry, looked up, the tested form may be a part): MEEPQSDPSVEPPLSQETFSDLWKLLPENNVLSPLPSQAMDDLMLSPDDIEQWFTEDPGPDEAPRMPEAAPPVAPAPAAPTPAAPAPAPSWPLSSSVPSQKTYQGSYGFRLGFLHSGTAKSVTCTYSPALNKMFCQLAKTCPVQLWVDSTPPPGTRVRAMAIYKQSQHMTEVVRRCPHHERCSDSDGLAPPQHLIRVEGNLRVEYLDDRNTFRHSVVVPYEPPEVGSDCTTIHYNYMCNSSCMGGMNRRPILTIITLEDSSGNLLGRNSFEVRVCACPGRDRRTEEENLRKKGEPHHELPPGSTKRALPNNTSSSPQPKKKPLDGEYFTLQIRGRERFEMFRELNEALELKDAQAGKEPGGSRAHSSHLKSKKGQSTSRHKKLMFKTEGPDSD
Summary of the method: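 Steps: transfect HepG2 with multiplexed cis reporter constructs; dose chemicals 24 h; extract RNA, reverse-transcribe, PCR-amplify reporter sequences; FAM-label, HpaI-digest, resolve fragments by CE. Activity fitted both directions relative to DMSO.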

[7] = BSK_3C_TissueFactor: BioMAP Diversity Plus: 3C Assay for Tissue Factor Biomarker Activity (AID 2282997); details: BioMAP 3C HUVEC, tissue factor biomarker readout; actives raise or lower the signal
Summary of the method: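 HUVEC, 3C system, 24 h post-dose; Tissue Factor by ELISA; bidirectional fit vs DMSO baseline.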

[8] = BSK_3C_uPAR: BioMAP Diversity Plus: 3C Assay for Urokinase-type plasminogen activator receptor (uPAR) Biomarker Activity (AID 2282998); details: BioMAP 3C HUVEC, uPAR biomarker ELISA; actives raise or lower the signal
Summary of the method: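 Primary human umbilical vein endothelial cells, 3C system; surface uPAR measured by ELISA 24 h after dosing. Cytotoxicity via SRB total protein in parallel cultures; bidirectional fit against DMSO.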

[9] = BSK_3C_VCAM1: BioMAP Diversity Plus: 3C Assay for Vascular cell adhesion molecule 1 (VCAM1) Biomarker Activity (AID 2282999); details: BioMAP 3C HUVEC, VCAM1 ELISA, cytokine-stimulated; actives raise or lower the signal
Summary of the method: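 HUVEC primary cells, 24 h compound exposure; VCAM-1 by ELISA; gain/loss of signal fitted bidirectionally vs DMSO baseline.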

[10] = ATG_NF_kB_CIS: Attagene CIS-FACTORIAL HepG2 Assay for human Nuclear Factor Kappa B (NF-kB) (AID 2282991); details: HepG2 Attagene cis-factorial NF-kB reporter mRNA; actives raise or lower the signal
Summary of the method: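 Transient MRTU transfection of human HepG2 liver cells → 24 h chemical exposure → total RNA, oligo(dT) RT → PCR, 6-FAM primer extension, HpaI digest 2 h 37 C → CE fragment analysis. Bidirectional fitting, DMSO negative control.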

Measured: AC50

OC1CCC(C2CCCCC2)CC1 (stereo unspecified)
active: [4] 140 µM [middle of 4 runs]
not listed: [10]
inactive: all other assays above

O=C(O)c1ccccc1C(c1ccc(O)cc1)c1ccc(O)cc1
not listed: [6]
inactive: all other assays above

CN1CCN(c2ccccc2/C=C2\SCCN(c3ccc(Cl)c(Cl)c3)C2=O)CC1
active: [4] 3.7 µM | [7] 6.4 µM | [8] 16.2 µM
inactive: all other assays above

Cc1oc(-c2ccccc2)nc1CCOc1ccc(C[C@H](Nc2ccccc2C(=O)c2ccccc2)C(=O)O)cc1
inactive: [2] | [10] | [4] | [6]
active: [1] 18.6 µM | [3] 18 µM | [5] 18.2 µM | [7] 36.7 µM | [8] 14.6 µM | [9] 33.1 µM

OC1CCCCC1
not listed: [10]
inactive: all other assays above

Oc1cc2ccccc2c2ccccc12
active: [7] 8.37 µM | [8] 11.2 µM | [9] 8.07 µM
inactive: all other assays above

CC(C)CCCCCCOC(=O)CCCCC(=O)OCCCCCCC(C)C
inactive: all assays above

COC(=O)CCCCC(=O)OC
not listed: [10]
inactive: all other assays above

CN(C)C=O
inactive: all assays above

CCCCCCCCC(=O)O
not listed: [10]
inactive: all other assays above

CCCCC(CC)COC(=O)CCCCC(=O)OCc1ccccc1 (stereo unspecified)
not listed: [10]
inactive: all other assays above

NC(=O)N1C(=O)C(C(=O)c2cc(Cl)cs2)c2cc(F)c(Cl)cc21 (stereo unspecified)
active: [4] 6.05 µM | [5] 11 µM | [7] 5.53 µM | [8] 14.7 µM
not listed: [10]
inactive: all other assays above

O=[N+]([O-])c1ccc(O)cc1
inactive: all assays above

CCCOc1sc(C(=O)N2CCC(c3cc(CN)ccc3F)CC2)c(C)c1Br
active: [4] 1.49 µM | [7] 9.59 µM | [8] 5.41 µM | [9] 7.38 µM
inactive: all other assays above

CCCCC(CC)COC(=O)CCCCC(=O)OCC(CC)CCCC (stereo unspecified)
inactive: all assays above

O=C(OCCOCCOC(=O)c1ccccc1)c1ccccc1
inactive: all assays above

Cc1cc(C)c(O)c(C)c1
active: [4] 27.7 µM | [5] 100 µM
not listed: [10]
inactive: all other assays above

CC[C@H](C)[C@@H](C(=O)O)n1sc2ccccc2c1=O
active: [4] 73.8 µM
not listed: [10]
inactive: all other assays above

c1ccc2c(c1)Cc1ccccc1-2
active: [7] 4.37 µM
inactive: all other assays above

ClC1=C(Cl)C(Cl)(Cl)C(Cl)=C1Cl
inactive: [3]
active: [1] 14 µM and 9.06 µM | [2] 15.3 µM and 7.42 µM | [10] 8.6 µM and 5.05 µM | [4] 3.07 µM and 6.04 µM | [5] 13.4 µM and 6.26 µM | [6] 17.4 µM and 11.1 µM | [7] 5.07 µM | [8] 5.21 µM | [9] 5.82 µM

c1ccc2c(c1)ccc1ccccc12
active: [7] 3.97 µM
inactive: all other assays above

CCCCCCCCCCCCc1ccccc1S(=O)(=O)O
inactive: all assays above

COCC(C)OCC(C)O (stereo unspecified)
inactive: all assays above

CCN(CC)CCNc1ccc(CNC=O)c2sc3ccc(OC)cc3c(=O)c12
active: [1] 1.04 µM | [2] 843 nM | [3] 0.508 µM | [4] 0.0735 µM | [5] 0.842 µM | [6] 117 nM | [7] 31.2 µM | [8] 12.3 µM | [9] 26.8 µM

CCCOC(=O)c1ccc(O)cc1
active: [4] 77.7 µM | [5] 168 µM
inactive: [1] | [2] | [3] | [4] | [5] | [6] | [7] | [8] | [9]

CCCCCCCCCCCCN1CCCC1=O
active: [7] 33.6 µM | [8] 31.1 µM | [9] 35.2 µM
inactive: all other assays above

CN1CCC[C@H]1c1cccnc1
not listed: [6] | [10]
inactive: all other assays above

CCOC(=O)CC(O)(CC(=O)OCC)C(=O)OCC
inactive: all assays above

CC(=O)CC(C)(C)O
inactive: all assays above

O=C(O)Cc1cc(I)c(Oc2cc(I)c(O)c(I)c2)c(I)c1
inactive: [1] | [6] | [8] | [9]
active: [2] 47.9 µM and 17.2 µM | [3] 48.6 µM and 16.8 µM | [10] 105 µM and 46.1 µM | [4] 17 µM and 16.9 µM | [5] 34.8 µM and 33.3 µM | [7] 24.3 µM

CC(C)(C)c1ccc(O)c(C(C)(C)C)c1
active: [7] 8.52 µM | [8] 9.34 µM | [9] 12.4 µM
inactive: all other assays above

N#C[C@@H]1CC(F)(F)CN1C(=O)CNC1CC2CCC(C1)N2c1ncccn1 (stereo partly specified)
inactive: all assays above

Oc1cccc(O)c1
inactive: all assays above

CCCCCCC(=O)O
not listed: [10]
inactive: all other assays above

c1ccc2cc3c(ccc4ccccc43)cc2c1
inactive: [1] | [2] | [3] | [5] | [6] | [7] | [8] | [9]
active: [5] 1.21 µM and 7.63 µM

CCCCCCCC(=O)O
not listed: [10]
inactive: all other assays above
